Bead autofluor: compound fluorescence in toxin protease inhibitor counterscreen | actives 3.1% (n = 360,000) | AID 624483 | fluorescence intensity (test concentration not listed) | compound autofluorescence counterscreen, microsphere flow cytometry; hits give high values; in the data active means fluorescence intensity above about 16000; inconclusive means no clear call, values can overlap the other calls
Anthrax LF inh2: anthrax lethal factor protease inhibition | P15917 | multiplex microsphere protease cleavage assay, LF | inhibition, % at 10 µM | actives 0.12% (n = 360,000) | AID 588501; further: plate controls were buffer without enzyme for full effect and enzyme alone for no effect
BoNT-F LC inh: inhibitors of Botulinum neurotoxin F light chain protease; actives 0.22% (n = 360,000); Multiplex microsphere protease cleavage assay, flow cytometry; inhibition, % at 10 µM; AID 588497; in the data active means inhibition above about 35%, passing the limit was not always enough; inconclusive means no clear call, values can overlap the other calls; further: plate controls were buffer without enzyme for full effect and enzyme alone for no effect
BoNT A protease: inhibitors of Botulinum neurotoxin A light chain protease; multiplex microsphere protease substrate cleavage, flow cytometry; actives 0.17% (n = 360,000); inhibition, % at 10 µM; further: plate controls were buffer without enzyme for full effect and enzyme alone for no effect
Mtb FBA inh: Mtb fructose-bisphosphate aldolase inhibition. P9WQA3. purified M. tuberculosis FBA, fluorescence read-out. inhibition, % at 1 µM. actives 2.3% (n = 360,000). AID 588726; in the data active means inhibition above about 27%;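 further: 0% = vehicle and 100% = reference inhibitor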
GDH-TPI inh: inhibits GDH-TPI coupling enzymes, artifact for Mtb FBA screen | GDH-TPI coupled enzyme counterscreen, NADH absorbance | inhibition, % at 4.8 µM | actives 1.2% (n = 360,000) | AID 588335; in the data active means inhibition above about 30%;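 further: 0% = DMSO wells and 100% = wells lacking the enzyme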
Starred values were filed as active, the others as inactive. This is a sample that favours compounds with a hit; in the whole collection about 6.6% have one here. Unless noted, no stated cut-off is given here; in the data, active means inhibition above about 30%; inconclusive means no clear call, values can overlap the other calls; inactive means below that.

Screening Cc1cc(C(=O)Nc2ccc3c(c2)OCCO3)c(C)o1 returned Bead autofluor 3938, Anthrax LF inh2 -3, BoNT-F LC inh -16, BoNT A protease -1, Mtb FBA inh -2 and GDH-TPI inh -7.
`CCOC(=O)c1nc(C)[nH]c1C(=O)OCC` gave Bead autofluor 22419*, Anthrax LF inh2 -4, BoNT-F LC inh 0, BoNT A protease inconclusive, Mtb FBA inh 0 and GDH-TPI inh -8.
Screening C[C@H](O)[C@@H]1CN2CCc3c([nH]c4ccccc34)[C@@H]2C[C@@H]1N(C)Cc1cc(Cl)cc(Cl)c1 returned Bead autofluor 3632, Anthrax LF inh2 -3, BoNT-F LC inh -2, BoNT A protease 0, Mtb FBA inh 0 and GDH-TPI inh -7.
CC(N=Cc1c(O)[nH]c(=O)[nH]c1=O)c1ccccc1 (stereo not drawn) was read as Bead autofluor 17759*, Anthrax LF inh2 -4, BoNT-F LC inh -8, BoNT A protease -3, Mtb FBA inh -2 and GDH-TPI inh 10.
Cn1c(-c2ccc[nH]c2=O)nc2cc(Cl)ccc21 was read as Bead autofluor 3976, Anthrax LF inh2 -2, BoNT-F LC inh 5, BoNT A protease 0, Mtb FBA inh 137* and GDH-TPI inh 2.
`CC1(c2cccs2)CC(c2cccs2)=C(C#N)C(=O)N1` (stereo not drawn) gave Bead autofluor 22806*, Anthrax LF inh2 -1, BoNT-F LC inh -5, BoNT A protease -2, Mtb FBA inh -2 and GDH-TPI inh 11.
For O=S(=O)(/C=C/c1ccccc1)Oc1ccccc1 the results were Bead autofluor 21677*, Anthrax LF inh2 0, BoNT-F LC inh -4, BoNT A protease -3, Mtb FBA inh -3 and GDH-TPI inh 1.
Screening N#C/C(=C\c1ccc(O)cc1)C(=O)N1CCCC1 returned Bead autofluor 4280, Anthrax LF inh2 -4, BoNT-F LC inh 9, BoNT A protease 0, Mtb FBA inh 0 and GDH-TPI inh 16.
`Nc1nc(Cl)cc(N2CCOCC2)n1` gave Bead autofluor 2138, Anthrax LF inh2 3, BoNT-F LC inh -3, BoNT A protease 0, Mtb FBA inh 3 and GDH-TPI inh 3.
`O=C(Nc1ccc(Cl)c(Cl)c1)c1csc(-c2ccccc2)n1` gave Bead autofluor 16273*, Anthrax LF inh2 -3, BoNT-F LC inh -3, BoNT A protease 0, Mtb FBA inh 1 and GDH-TPI inh 14.
For CC(=O)NC(=Cc1ccccc1)C(=O)N1CCCC1C(=O)O (stereo not drawn) the results were Bead autofluor 3506, Anthrax LF inh2 -4, BoNT-F LC inh 4, BoNT A protease 0, Mtb FBA inh -2 and GDH-TPI inh -4.
Cc1ccc(NC(=O)CCSc2nc(C)cc(C)n2)cc1 was read as Mtb FBA inh 1 and GDH-TPI inh -3.
`O=C(NC(=S)NNC(=O)c1ccccc1O)c1ccco1` gave Bead autofluor 9929, Anthrax LF inh2 4, BoNT-F LC inh -7, BoNT A protease 0, Mtb FBA inh 5 and GDH-TPI inh 31*.
`O=C1CC2(CCCC2)CC(=O)N1c1ccccc1` gave Bead autofluor 3584, Anthrax LF inh2 -2, BoNT-F LC inh -3, BoNT A protease -1, Mtb FBA inh 3 and GDH-TPI inh 7.
O=C(COC(=O)C1CCC1)c1c[nH]c2ccccc12 was read as Bead autofluor 6422, Anthrax LF inh2 0, BoNT-F LC inh -4, BoNT A protease 1, Mtb FBA inh 0 and GDH-TPI inh -6.
Screening COc1ccccc1CNCC(O)(c1ccc(Cl)cc1)c1ccc(Cl)cc1 returned Bead autofluor 23819*, Anthrax LF inh2 -4, BoNT-F LC inh -17, BoNT A protease inconclusive, Mtb FBA inh -2 and GDH-TPI inh -1.
CC1=C(C(=O)N(C)C)CC(CC(=O)NCc2cccs2)C(=O)N1CCCN1CCCC1=O (stereo not drawn) was read as Bead autofluor 2976, Anthrax LF inh2 -9, BoNT-F LC inh -3, BoNT A protease 0, Mtb FBA inh 2 and GDH-TPI inh 4.
Screening CCOc1ccc(NC(=S)NC(=O)c2ccco2)cc1 returned Bead autofluor 3267, Anthrax LF inh2 -5, BoNT-F LC inh -18, BoNT A protease -1, Mtb FBA inh -4 and GDH-TPI inh -7.

Source: PubChem
